The values that follow come from the supplement of paper PMC10849652.

Holding throughout (assay): log2 fold change, soluble protein after heating vs DMSO (PISA); higher = thermal stabilisation; K562 lysate, 10 uM; active = over 0.2 and 3.5 SD of the protein, either way, in both replicates (recomputed)
Compound in one test: Cc1cn(-c2cc(NC(=O)c3ccc(C)c(Nc4nccc(-c5cccnc5)n4)c3)cc(C(F)(F)F)c2)cn1 [nilotinib]
Summed up: (§1)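 Dounce homogenisation of K562 pellets in PBS pH 7.4 with 1 mM MgCl2 produced a crude extract, used at 1 mg/mL protein. Exposure to 10 μM compound lasted 30 min, and aliquots were then heated for 3 min across 48°C-58°C, pooled and brought to 0.5% NP-40 at 4°C. The supernatant after 21,000xg for 90 min was quantified by TMTpro 16plex LC-MS/MS with channel sums equalised. Duplicate values are given as log-two fold change in thermal stability relative to solvent controls.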

Compound in test [1]: Cc1nc(Nc2n[nH]c3c2CN(C(=O)N[C@H](CN(C)C)c2ccccc2)C3(C)C)c2sccc2n1
Summed up:
as §1

Compound in another test: Cc1nc(Nc2ncc(C(=O)Nc3c(C)cccc3Cl)s2)cc(N2CCN(CCO)CC2)n1 [dasatinib]
Summed up:
as §1

Compound in test [2]: Cc1ncc(-c2ccnc(Nc3ccc(S(C)(=O)=O)cc3)n2)n1C(C)C
In a few lines: as §1

Compound in test [3]: Cn1cc(-c2ccc3c(c2)CCN3C(=O)Cc2cccc(C(F)(F)F)c2)c2c(N)ncnc21
In a few lines: as §1

Compound in the next test: Cn1cc(CNCC2CCN(c3ncc(C(=O)NO)cn3)CC2)c2ccccc21 [quisinostat]
In a few lines: as §1

Compound in another test: Cn1cncc1[C@@](N)(c1ccc(Cl)cc1)c1ccc2c(c1)c(-c1cccc(Cl)c1)cc(=O)n2C [tipifarnib]
In a few lines: as §1

Compound in test [4]: NC(=O)Nc1cc(-c2cccc(F)c2)sc1C(=O)N[C@H]1CCCNC1
Summed up:
as §1

Compound in test [5]: NC(=O)c1cnc(N[C@@H]2CCCC[C@@H]2N)nc1Nc1cccc(-n2nccn2)c1
In a few lines:
as §1

Compound in test [6]: NC1(c2ccc(-c3nc4ccn5c(=O)[nH]nc5c4cc3-c3ccccc3)cc2)CCC1
In a few lines:
as §1

About 8,800 targets were measured; listed, in parts, are those with a hit and a random draw of the rest. About 0.5% of all pairs of compound and target were hits. Unmarked numbers belong to inactive results.

UniProt Q5JRX3, sequence (Q5JRX3 whole entry, looked up): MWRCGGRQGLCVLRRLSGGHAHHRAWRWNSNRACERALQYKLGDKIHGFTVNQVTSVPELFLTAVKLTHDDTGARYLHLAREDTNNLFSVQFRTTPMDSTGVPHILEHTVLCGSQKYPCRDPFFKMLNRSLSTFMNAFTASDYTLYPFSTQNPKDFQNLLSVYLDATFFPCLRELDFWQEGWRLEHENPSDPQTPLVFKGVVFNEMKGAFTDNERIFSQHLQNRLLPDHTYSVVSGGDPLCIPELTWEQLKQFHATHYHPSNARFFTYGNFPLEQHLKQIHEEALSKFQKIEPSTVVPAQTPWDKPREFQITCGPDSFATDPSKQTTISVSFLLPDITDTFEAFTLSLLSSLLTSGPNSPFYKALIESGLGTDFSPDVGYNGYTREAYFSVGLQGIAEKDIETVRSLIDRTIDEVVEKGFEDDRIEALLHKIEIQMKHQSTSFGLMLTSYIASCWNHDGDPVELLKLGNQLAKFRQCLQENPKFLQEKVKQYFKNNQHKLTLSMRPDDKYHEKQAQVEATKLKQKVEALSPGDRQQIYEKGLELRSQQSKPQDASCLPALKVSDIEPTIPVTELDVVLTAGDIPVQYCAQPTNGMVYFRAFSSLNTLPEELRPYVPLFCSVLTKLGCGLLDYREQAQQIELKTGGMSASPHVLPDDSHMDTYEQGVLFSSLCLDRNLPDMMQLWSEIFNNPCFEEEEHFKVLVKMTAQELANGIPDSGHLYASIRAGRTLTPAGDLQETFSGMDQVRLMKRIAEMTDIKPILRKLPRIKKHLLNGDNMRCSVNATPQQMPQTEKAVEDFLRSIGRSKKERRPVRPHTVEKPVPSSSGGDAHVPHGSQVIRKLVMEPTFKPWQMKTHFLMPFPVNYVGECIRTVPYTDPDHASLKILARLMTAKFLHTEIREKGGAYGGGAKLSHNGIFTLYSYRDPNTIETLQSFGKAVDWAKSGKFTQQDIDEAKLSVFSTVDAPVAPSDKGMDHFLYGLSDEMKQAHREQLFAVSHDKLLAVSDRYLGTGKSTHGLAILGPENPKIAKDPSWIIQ
UniProt Q93096, sequence (Q93096 whole entry, looked up): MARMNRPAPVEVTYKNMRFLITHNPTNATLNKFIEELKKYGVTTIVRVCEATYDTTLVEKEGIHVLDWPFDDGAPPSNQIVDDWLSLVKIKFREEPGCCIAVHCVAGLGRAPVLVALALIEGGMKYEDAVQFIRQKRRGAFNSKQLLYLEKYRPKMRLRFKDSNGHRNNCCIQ
UniProt Q15269, sequence (Q15269 whole entry, looked up): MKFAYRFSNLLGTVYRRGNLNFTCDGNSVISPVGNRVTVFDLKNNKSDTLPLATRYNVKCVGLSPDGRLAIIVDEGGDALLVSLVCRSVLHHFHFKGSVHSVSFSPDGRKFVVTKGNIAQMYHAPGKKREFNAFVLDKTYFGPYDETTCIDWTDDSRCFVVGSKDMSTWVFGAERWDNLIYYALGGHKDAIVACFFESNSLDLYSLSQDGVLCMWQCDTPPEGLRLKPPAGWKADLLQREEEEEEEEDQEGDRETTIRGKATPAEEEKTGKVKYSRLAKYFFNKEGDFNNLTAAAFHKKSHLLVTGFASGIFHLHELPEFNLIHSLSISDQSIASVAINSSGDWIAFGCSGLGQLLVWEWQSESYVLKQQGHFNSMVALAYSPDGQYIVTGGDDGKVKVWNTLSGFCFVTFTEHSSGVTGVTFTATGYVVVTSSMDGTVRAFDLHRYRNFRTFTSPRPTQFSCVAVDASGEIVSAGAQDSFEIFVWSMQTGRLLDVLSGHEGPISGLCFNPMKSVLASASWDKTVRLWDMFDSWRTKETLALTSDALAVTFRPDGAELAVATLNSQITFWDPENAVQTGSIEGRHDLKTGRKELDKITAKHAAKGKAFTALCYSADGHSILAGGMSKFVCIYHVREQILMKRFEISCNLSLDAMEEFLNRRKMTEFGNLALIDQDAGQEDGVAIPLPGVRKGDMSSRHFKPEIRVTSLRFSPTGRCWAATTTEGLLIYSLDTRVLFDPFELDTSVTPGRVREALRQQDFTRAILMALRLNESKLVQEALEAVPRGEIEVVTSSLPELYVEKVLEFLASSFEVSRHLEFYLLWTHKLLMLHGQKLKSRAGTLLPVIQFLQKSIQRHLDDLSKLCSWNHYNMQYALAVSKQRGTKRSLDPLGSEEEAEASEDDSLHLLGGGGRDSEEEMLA
UniProt P27986, sequence (P27986 whole entry, looked up): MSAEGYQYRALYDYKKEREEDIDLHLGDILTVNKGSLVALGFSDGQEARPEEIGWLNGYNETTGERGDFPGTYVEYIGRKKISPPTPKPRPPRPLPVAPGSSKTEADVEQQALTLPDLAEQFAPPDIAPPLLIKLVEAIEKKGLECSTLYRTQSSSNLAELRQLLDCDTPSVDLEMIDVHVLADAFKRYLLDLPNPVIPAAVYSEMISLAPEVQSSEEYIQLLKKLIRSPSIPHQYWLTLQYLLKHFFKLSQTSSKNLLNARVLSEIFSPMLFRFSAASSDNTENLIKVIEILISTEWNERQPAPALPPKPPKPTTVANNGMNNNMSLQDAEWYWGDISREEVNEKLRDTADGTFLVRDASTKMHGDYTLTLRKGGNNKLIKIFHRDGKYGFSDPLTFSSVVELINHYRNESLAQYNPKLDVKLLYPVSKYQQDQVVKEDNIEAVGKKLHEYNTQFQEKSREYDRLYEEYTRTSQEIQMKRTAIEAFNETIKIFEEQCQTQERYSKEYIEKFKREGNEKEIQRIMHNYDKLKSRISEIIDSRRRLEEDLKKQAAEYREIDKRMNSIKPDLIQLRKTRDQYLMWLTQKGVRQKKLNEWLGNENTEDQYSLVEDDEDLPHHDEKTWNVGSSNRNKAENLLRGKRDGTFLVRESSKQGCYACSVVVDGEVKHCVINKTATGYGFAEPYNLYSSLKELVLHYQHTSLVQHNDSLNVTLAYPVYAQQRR
UniProt Q96S99, sequence (Q96S99 whole entry, looked up): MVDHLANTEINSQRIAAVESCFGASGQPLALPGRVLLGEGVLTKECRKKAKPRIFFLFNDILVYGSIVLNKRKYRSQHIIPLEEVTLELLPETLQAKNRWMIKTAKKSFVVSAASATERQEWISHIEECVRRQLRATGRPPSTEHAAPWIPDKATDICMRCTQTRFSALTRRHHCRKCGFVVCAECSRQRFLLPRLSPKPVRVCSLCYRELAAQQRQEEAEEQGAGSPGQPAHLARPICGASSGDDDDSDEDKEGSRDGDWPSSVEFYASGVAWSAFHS
UniProt P78356, sequence (P78356 whole entry, looked up): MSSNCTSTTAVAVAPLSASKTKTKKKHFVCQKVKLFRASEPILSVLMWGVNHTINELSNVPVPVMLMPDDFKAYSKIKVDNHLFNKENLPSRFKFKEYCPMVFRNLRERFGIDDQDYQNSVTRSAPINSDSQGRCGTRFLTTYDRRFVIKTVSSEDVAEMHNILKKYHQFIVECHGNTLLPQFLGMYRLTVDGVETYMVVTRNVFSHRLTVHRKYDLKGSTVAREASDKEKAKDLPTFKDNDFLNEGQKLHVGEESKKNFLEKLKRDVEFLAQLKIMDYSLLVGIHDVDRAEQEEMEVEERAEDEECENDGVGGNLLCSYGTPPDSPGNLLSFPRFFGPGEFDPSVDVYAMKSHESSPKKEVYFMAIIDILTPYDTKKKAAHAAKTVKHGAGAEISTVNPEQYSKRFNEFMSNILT
UniProt P48147, sequence (P48147 whole entry, looked up): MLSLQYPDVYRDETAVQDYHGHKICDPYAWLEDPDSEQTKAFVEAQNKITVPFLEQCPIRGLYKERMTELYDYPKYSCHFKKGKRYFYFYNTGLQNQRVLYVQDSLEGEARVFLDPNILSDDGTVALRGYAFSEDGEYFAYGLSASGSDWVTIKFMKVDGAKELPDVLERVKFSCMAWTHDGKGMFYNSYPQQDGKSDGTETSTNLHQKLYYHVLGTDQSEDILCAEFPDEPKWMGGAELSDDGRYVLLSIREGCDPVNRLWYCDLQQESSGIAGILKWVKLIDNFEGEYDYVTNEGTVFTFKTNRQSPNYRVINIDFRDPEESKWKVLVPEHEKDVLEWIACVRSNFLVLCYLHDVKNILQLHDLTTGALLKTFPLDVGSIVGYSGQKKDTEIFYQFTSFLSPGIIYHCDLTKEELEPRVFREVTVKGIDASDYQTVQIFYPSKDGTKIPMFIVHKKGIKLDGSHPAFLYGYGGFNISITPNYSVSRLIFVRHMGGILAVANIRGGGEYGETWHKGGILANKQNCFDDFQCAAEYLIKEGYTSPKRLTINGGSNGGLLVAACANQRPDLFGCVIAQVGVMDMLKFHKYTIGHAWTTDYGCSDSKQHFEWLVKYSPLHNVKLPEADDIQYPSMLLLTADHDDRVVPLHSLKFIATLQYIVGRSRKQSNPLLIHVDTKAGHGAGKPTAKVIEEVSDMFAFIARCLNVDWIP
UniProt Q99541, sequence (Q99541 whole entry, looked up): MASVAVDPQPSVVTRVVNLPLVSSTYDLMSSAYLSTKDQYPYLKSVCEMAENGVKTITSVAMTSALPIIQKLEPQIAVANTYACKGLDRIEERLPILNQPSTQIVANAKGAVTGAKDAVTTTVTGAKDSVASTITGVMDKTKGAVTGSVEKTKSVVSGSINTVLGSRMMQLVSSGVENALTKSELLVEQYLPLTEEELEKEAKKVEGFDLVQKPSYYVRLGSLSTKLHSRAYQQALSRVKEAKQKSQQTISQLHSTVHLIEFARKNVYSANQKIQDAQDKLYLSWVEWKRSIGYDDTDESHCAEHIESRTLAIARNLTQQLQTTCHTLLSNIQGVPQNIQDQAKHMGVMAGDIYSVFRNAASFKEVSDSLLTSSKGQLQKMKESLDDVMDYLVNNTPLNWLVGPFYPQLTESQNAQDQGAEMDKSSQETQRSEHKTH
UniProt Q13442, sequence (Q13442 whole entry, looked up): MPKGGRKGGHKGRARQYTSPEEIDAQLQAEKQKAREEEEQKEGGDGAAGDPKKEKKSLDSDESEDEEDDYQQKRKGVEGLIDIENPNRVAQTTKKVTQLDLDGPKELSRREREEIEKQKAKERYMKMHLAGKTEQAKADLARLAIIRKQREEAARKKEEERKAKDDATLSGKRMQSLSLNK

As to PCBP2 (UniProt H3BRU6), the log2 fold change is 0.066 in the test with nilotinib; 0.04 in test [1]; 0.079 with dasatinib; 0.027 in test [2]; -0.082 in test [3]; -0.119 with quisinostat. Moreover, the log2 fold change in the test with tipifarnib is -0.095; in test [4], 0.042; in [5] it was -0.023; in test [6], 0.084.
Consider QKI (UniProt Q96PU8), for which the log2 fold change with nilotinib is -0.053; in test [1] it was 0.006; in the test with dasatinib, -0.02; in test [2], 0.062; in [3] it was -0.038; with quisinostat, -0.013. Moreover, the log2 fold change with tipifarnib is -0.024; in test [4], 0.055; in [5] it was -0.005; in test [6] it was -0.008.
For PTP4A1 (UniProt Q93096), the log2 fold change was -0.035 with nilotinib; 0.005 in test [1]; 0.026 in the test with dasatinib; -0.057 in [2]; 0 in test [3]; 0.151 with quisinostat. In addition, the log2 fold change with tipifarnib was 0.011; in [4], -0.059; in test [5], -0.011; in [6], -0.029.
POC5 (UniProt Q8NA72): the log2 fold change with nilotinib was 0.01; in test [1], 0.058; in the test with dasatinib, -0.159; in [2], 0.09; in test [3] it was -0.081; with quisinostat it was 0.007. The log2 fold change is 0.005 in the test with tipifarnib, -0.005 in test [4], -0.128 in test [5] and 0.034 in test [6].
As to PREP (UniProt P48147), the log2 fold change with nilotinib is 0; in [1], -0.014; with dasatinib, -0.026; in [2], -0.002; in test [3] it was 0.007; in the test with quisinostat, 0.008. In addition, the log2 fold change in the test with tipifarnib was 0.023; in [4] it was 0.011; in test [5] it was 0.006; in [6], -0.005.
Take PLEKHF1 (UniProt Q96S99): the log2 fold change with nilotinib was -0.03; in test [1], -0.028; with dasatinib, -0.016; in [2] it was 0.012; in test [3] it was -0.027; in the test with quisinostat, -0.009. In addition, the log2 fold change in the test with tipifarnib was -0.012; in test [4] it was 0.021; in test [5] it was -0.002; in test [6] it was -0.023.
For PRKACB isoform 2 (UniProt P22694), the log2 fold change with nilotinib was -0.076; in test [1], 0.818 (active); in the test with dasatinib, 0.025; in [2], 0.091; in test [3] it was -0.028; in the test with quisinostat it was -0.033. Also, the log2 fold change is -0.063 with tipifarnib, 0.538 (active) in test [4], 0.177 in test [5] and -0.025 in [6].
With PUF60 (UniProt Q9UHX1), the log2 fold change with nilotinib is -0.006; in test [1] it was -0.002; with dasatinib, -0.025; in test [2], 0.011; in test [3], -0.017; with quisinostat it was 0.073. For the same target, the log2 fold change with tipifarnib was 0.016; in test [4], -0.017; in test [5] it was -0.001; in [6] it was 0.021.
On to POLD3 (UniProt Q15054), for which the log2 fold change with nilotinib is 0.03; in [1], -0.014; with dasatinib, -0.002; in test [2], 0.029; in test [3] it was 0.007; with quisinostat, -0.049. Also, the log2 fold change in the test with tipifarnib was 0.002; in test [4], 0.013; in [5], 0.018; in test [6], -0.027.
For the target PWP2 (UniProt Q15269), the log2 fold change is 0.016 with nilotinib; -0.006 in test [1]; -0.033 in the test with dasatinib; -0.032 in test [2]; -0.023 in [3]; -0.056 in the test with quisinostat. Also, the log2 fold change with tipifarnib was 0.004; in [4] it was 0.036; in test [5], -0.022; in test [6], 0.011.
As to PDAP1 (UniProt Q13442), the log2 fold change is 0 with nilotinib; 0.002 in test [1]; 0.066 with dasatinib; -0.01 in test [2]; -0.009 in test [3]; 0.013 with quisinostat. For the same target, the log2 fold change was 0.044 with tipifarnib, 0.017 in [4], -0.016 in [5] and -0.032 in [6].
As to PIP4K2B (UniProt P78356), the log2 fold change was 0.032 in the test with nilotinib; 0.024 in test [1]; 0.151 in the test with dasatinib; 0.093 in test [2]; 0.008 in test [3]; -0.017 with quisinostat. The log2 fold change was -0.007 with tipifarnib, 0 in test [4], 0.002 in test [5] and -0.034 in test [6].
For the target PLIN2 (UniProt Q99541), the log2 fold change with nilotinib is 0.088; in test [1], -0.012; with dasatinib, -0.092; in test [2], 0; in [3], 0.008; in the test with quisinostat, -0.031. Besides, the log2 fold change in the test with tipifarnib was -0.153; in [4] it was 0.038; in [5] it was -0.003; in [6], -0.018.
For the target PITRM1 isoform 2 (UniProt Q5JRX3), the log2 fold change with nilotinib is 0.014; in test [1] it was -0.035; in the test with dasatinib, 0.011; in test [2], -0.021; in [3] it was -0.002; with quisinostat, 0.021. In addition, the log2 fold change was 0.013 in the test with tipifarnib, 0.005 in test [4], 0 in [5] and -0.008 in test [6].
Regarding PIK3R1 (UniProt P27986), the log2 fold change is -0.041 with nilotinib; -0.072 in test [1]; -0.024 with dasatinib; 0.058 in [2]; 0.004 in test [3]; -0.027 with quisinostat. Also, the log2 fold change with tipifarnib was 0.039; in test [4] it was 0.042; in test [5], 0.021; in test [6], 0.249.
